Results published in PubChem BioAssay (NCI).
Compounds without any hit were thinned out: in the full panel of roughly 83,000, 20% have a hit.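 48-hour exposure, single concentration, 96-well plates; percent growth endpoint where 0 means no net growth. Active: below 10.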 A number with no mark means an inactive call. Calls of active or inactive are those of the source.

Key:
Test in all cases: NCI-60 one-dose screen, 48 h (100 = growth as untreated, 0 = no growth, -100 = all killed)
Settings in all cases: 10 µM unless noted
SK-MEL-2 melanoma = system: SK-MEL-2 melanoma
EKVX NSCLC = system: EKVX NSCLC
SN12C renal = system: SN12C renal
UO-31 renal = system: UO-31 renal
TK-10 renal = system: TK-10 renal
ACHN renal = system: ACHN renal
CAKI-1 renal = system: CAKI-1 renal
A498 renal = system: A498 renal
CCRF-CEM leukemia = system: CCRF-CEM leukemia
MOLT-4 leukemia = system: MOLT-4 leukemia

Row | SMILES | growth (SK-MEL-2 melanoma) | growth (EKVX NSCLC) | growth (SN12C renal) | growth (UO-31 renal) | growth (TK-10 renal) | growth (ACHN renal) | growth (CAKI-1 renal) | growth (A498 renal) | growth (CCRF-CEM leukemia) | growth (MOLT-4 leukemia)
1 | CN(C)CCCC1(c2ccc(F)cc2)OCc2cc(-c3cc4ccccc4s3)ccc21 (stereo not given) | 72.3% | 46.8% | 37% | 21% | 60.5% | 14.3% | 21.4% | 81% | 4.59% (active) | -8.07% (active)
2 | C=CN(C(=O)N1CCN(c2cc3c(cc2F)c(=O)c(C(=O)O)cn3C2CC2)CC1)c1nc(-c2ccc(OC)cc2)cs1 | 18.4% | 23.7% | 11.3% | 15.5% | 42.8% | 23.6% | 17.3% | 8.44% (active) | 8.17% (active) | 18%
3 | CNC(=O)c1cc(Oc2cccc3nc(NC(=O)Nc4cc(C(F)(F)F)ccc4Cl)ccc23)ccn1 | 119% | 99.5% | 93.5% | 105% | 111% | 101% | 85.8% | 109% | 80.8% | 89.5%
4 | O=C(CSc1nnc(-c2cc(-c3ccccc3)nc3ccccc23)n1-c1ccccc1)Nc1ccc(C(=O)/C=C/c2ccc(Cl)cc2)cc1 | 112% | 88.5% | 85.1% | 84.4% | 110% | 87.1% | 81.5% | 81.5% | 72.2% | 68.6%
5 | COc1ccc(CNc2c3ccccc3nc3ccccc23)c(OC)c1 | 94% | 51.1% | 31% | 28% | 54.4% | 25.8% | 36.2% | -11.5% (active) | 55.4% | 18.5%
6 | CCOC(=O)c1c(C)nc2ccccc2c1/C=C/c1ccccc1 | 71.7% | 63.6% | 88.3% | 60.7% | 92.5% | 72.7% | 59.5% | 76% | 45.8% | 23.6%
7 | CC1(C)CC(=O)c2c(nn(-c3ccc(Br)cc3)c2-c2cn(-c3ccccc3)nc2-c2cccnc2)C1 | 98.1% | 92.5% | 92.7% | 65.4% | 140% | 93.4% | 66.5% | 98.5% | 94.4% | 81.5%
8 | CN(CCCNC(=O)Cc1ccc2ccc3cccc4ccc1c2c34)CCCNc1cc(-c2ccc3ccccc3c2)nc2ccccc12 | -59.5% (active) | -44.6% (active) | -66.2% (active) | -47.4% (active) | -58.2% (active) | -66.4% (active) | -36.9% (active) | -62% (active) | -74.5% (active) | -82.9% (active)
9 | CN1CCN(C(=O)[C@@]2(C)CC[C@]3(C)CC[C@]4(C)C(=CC[C@@H]5[C@@]6(C)CCC(=O)NC(C)(C)[C@@H]6CC[C@]54C)[C@@H]3C2)CC1 | 78.3% | 79.6% | 58% | 48.3% | 79.4% | 69.9% | 42.5% | 73.1% | 29% | 15.8%
10 | COC(=O)CC[C@@H]1O[C@@H](c2ccc(F)cc2)[C@@H](O)[C@H]1O | 109% | 104% | 109% | 94% | 101% | 101% | 96.8% | 112% | 107% | 105%
11 | Cc1nn(-c2ccccc2)c(N)c1N=C1NC(=O)/C(=C/c2ccc(Br)cc2)S1 | 104% | 87.7% | 73.8% | 72.1% | 106% | 88.5% | 68% | 67% | 72.1% | 80.8%
12 | CCC1S/C(=N\N=C(\C)c2cc3cc(Cl)ccc3o2)N(c2ccccc2)C1=O (stereo not given) | 299% | 102% | 118% | 145% | 88% | 103% | 60.1% | 22.2% | -53.2% (active) | 36.4%
13 | CC(C)CCN(CCC(C)C)CC(O)c1cc2c(c3ccccc13)CCCC2 (stereo not given) | 76.4% | 73% | 68.6% | 48.7% | 102% | 52.4% | 77.2% | 52.5% | 65.6% | 55.6%
14 | C=C(C)[C@@H]1CC[C@]2(C)[C@H](CC=C3[C@@H]4CC(C)(C)CC[C@]4(CO)CC[C@]32C)[C@@]1(C)CCCN | -35.7% (active) | 97.4% | -59.7% (active) | 47.7% | -45.8% (active) | -40.8% (active) | 40.3% | 80.5% | -18.4% (active) | -35.9% (active)
15 | Cc1ccc(-c2nc(SCc3nc4cc(Cl)c(Cl)cc4[nH]3)[nH]c(=O)c2C#N)cc1 | 90.1% | 96.4% | 102% | 81.7% | 99.3% | 106% | 88.3% | 112% | 111% | 101%
16 | COC(=O)N1CC(Oc2ccccn2)C2CC1c1ccccc1O2 (stereo not given) | 116% | 104% | 93% | 88.6% | 98.2% | 95.7% | 93.3% | 83.4% | 87.8% | 94.5%
17 | Cc1ccc(/C=C(\C#N)n2nnc3cc(F)c(F)cc32)cc1 | 14.8% | 30.9% | 2.07% (active) | 13.2% | 22.4% | 22.5% | 32.6% | 13% | 5.57% (active) | -2.32% (active)
18 | O=C(CN1CCCCCC1)Nc1nc2ccc(NCc3ccc(Cl)cc3)cc2s1 | 109% | 96.4% | 95.5% | 88.6% | 110% | 88.7% | 86.1% | 110% | 93% | 92.4%
19 | CCCCCCCCCCCCCCCCCC1=NC(C)(C)CN1CC(C)O (stereo not given) | 84.6% | 78.8% | 49.8% | 68.8% | 81.6% | 80.6% | 84.7% | 79.1% | 47.1% | 34.9%
20 | COc1ccc(C(=S)N2CCN(c3ccc(Cl)cc3)CC2)cc1 | 97.7% | 130% | 85.4% | 81.9% | 101% | 94.8% | 105% | 107% | 90.3% | 76.8%
21 | Cc1ccc(C)c(/C=C2\CN(C(=O)OC(C)(C)C)C/C(=C\c3cc(C)ccc3C)C2=O)c1 | 82% | 82.8% | 31.4% | 61.1% | 89.1% | 15.5% | 45.2% | 73% | 4.98% (active) | 7.4% (active)
22 | CN(C)c1ccc(/C=C(\C#N)c2cc3ccccc3[nH]2)cc1 | 27.3% | 42.2% | 29% | 37.8% | 49.2% | 46.2% | 31.5% | 14.4% | 9.57% (active) | 38.4%
23 | COc1cccc(NCc2nnc(Nc3ccc(Cl)cc3)c3ccccc23)c1 | -34.4% (active) | -0.284% (active) | 14.5% | -42.5% (active) | -40.9% (active) | -5.35% (active) | 9.01% (active) | -26.8% (active) | -4.42% (active) | -27.2% (active)
24 | O=C1c2ccccc2C(=O)c2c1c(C(=O)NCc1ccccc1)c1ccccn21 | 87.8% | 105% | 107% | 89.8% | 97.2% | 103% | 91.7% | 95.6% | 90.2% | 96.3%
25 | C/C(=N\O)c1ccc(NC(=O)CSc2nnc(-c3cc(-c4ccc(S(C)(=O)=O)cc4)nc4ccccc34)n2-c2ccccc2)cc1 | 100% | 84.7% | 89.2% | 65.2% | 107% | 90.8% | 73.8% | 53.1% | 68.2% | 57.9%
26 | COc1cc2c(cc1OCCCCN1CCN(C(=S)SCCC(C#N)(c3ccccc3)c3ccccc3)CC1)N=C[C@@H]1CCCN1C2=O | -95.1% (active) | -94.8% (active) | -57.4% (active) | 10.8% | -79.6% (active) | -68.8% (active) | -64.7% (active) | -95% (active) | -20.2% (active) | -13.2% (active)
